Experimental data published in PubChem BioAssay (EPA / NIEHS).
Activity calls are given as the source filed them. How the source made its calls: active means hit-call score of the fitted dose curve at least 0.9, where 1 is the maximum; inactive means score below 0.9.

Tests used:
Conditions in all cases: mRNA level, 48 h; actives raise or lower the signal
[1] = read-out: Fatty Acid-Binding Protein 1 (FABP1), FABP1 (gene 2168); test: LTEA_HepaRG_FABP1: Life Technologies and Expression Analysis (LTEA) Assay for Fatty Acid-Binding Protein 1 (FABP1) using HepaRG (AID 2283494)
Method in brief: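 Differentiated human HepaRG cells were exposed in duplicate for 48 h in serum-free induction medium to 8-point half-log concentration series topping at 100 uM in 0.5% DMSO. FABP1 mRNA measured by TaqMan qRT-PCR, normalized to ACTB/GAPDH/POLR2A; bidirectional fit versus DMSO.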

[2] = read-out: Cytochrome P450 4A22 (Homo sapiens) (UniProt Q5TCH4); test: LTEA_HepaRG_CYP4A22: Life Technologies and Expression Analysis (LTEA) Assay for Cytochrome P450 4A22 (CYP4A22) using HepaRG (AID 2283495)
Method in brief: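 Gene expression measured by qRT-PCR against three housekeeping genes (ACTB, GAPDH, POLR2A), with gain or loss fitted relative to 0.5% DMSO vehicle. HepaRG cultures received 48 h chemical treatment, top concentration 100 uM, half-log steps, duplicate wells.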

[3] = read-out: Glutathione S-Transferase (GSTA2), GSTA2 (gene 2939); test: LTEA_HepaRG_GSTA2: Life Technologies and Expression Analysis (LTEA) Assay for Glutathione S-Transferase (GSTA2) using HepaRG (AID 2283497)
Method in brief: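 Human HepaRG cells, plated 48 h, then exposed in serum-free induction medium for 48 h to eight half-log concentrations up to 100 uM in 0.5% DMSO, duplicate. GSTA2 mRNA by qRT-PCR, normalized to ACTB/GAPDH/POLR2A; bidirectional fit versus DMSO.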

[4] = read-out: Glutamate-cysteine ligase catalytic (GCLC), GCLC (gene 2729); test: LTEA_HepaRG_GCLC: Life Technologies and Expression Analysis (LTEA) Assay for Glutamate-cysteine ligase catalytic (GCLC) using HepaRG (AID 2283498)
Method in brief: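 Differentiated human HepaRG cells, plated 48 h then switched to serum-free induction medium, were exposed in duplicate for 48 h to 8 half-log concentrations topping at 100 uM in 0.5% DMSO. GCLC mRNA was quantified by qRT-PCR against ACTB, GAPDH and POLR2A.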

[5] = read-out: growth arrest and DNA damage 45 (GADD45G), GADD45G (gene 10912); test: LTEA_HepaRG_GADD45G: Life Technologies and Expression Analysis (LTEA) Assay for growth arrest and DNA damage 45 (GADD45G) using HepaRG (AID 2283499)
Method in brief: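 GADD45G transcript level by qRT-PCR (housekeeping-normalized: ACTB, GAPDH, POLR2A) after 48 h chemical treatment of a single HepaRG lot in serum-free induction medium; eight-point half-log series up to 100 uM in 0.5% DMSO, duplicates, up- or down-regulation scored.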

[6] = read-out: Glutamate-cysteine ligase regulatory (GCLM), GCLM (gene 2730); test: LTEA_HepaRG_GCLM: Life Technologies and Expression Analysis (LTEA) Assay for Glutamate-cysteine ligase regulatory (GCLM) using HepaRG (AID 2283500)
Method in brief: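 Human liver HepaRG cultures receive test chemicals for 48 hours at up to 100 uM in 0.5% DMSO. GCLM expression is measured by qRT-PCR and analysed for increases or decreases against vehicle.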

[7] = read-out: Glutathione S-transferase M3 (GSTM3), GSTM3 (gene 2947); test: LTEA_HepaRG_GSTM3: Life Technologies and Expression Analysis (LTEA) Assay for Glutathione S-transferase M3 (GSTM3) using HepaRG (AID 2283501)
Method in brief: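 GSTM3 transcript levels came from Fluidigm TaqMan qRT-PCR normalized to three housekeeping genes, fitted in both directions against DMSO. HepaRG cultures received chemicals for 48 h in serum-free induction medium (0.5% DMSO), 8 half-log concentrations up to 100 uM, duplicate.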

[8] = read-out: Heat shock 70 kDa protein 1 (HSPA1A), gene 3303; test: LTEA_HepaRG_HSPA1A: Life Technologies and Expression Analysis (LTEA) Assay for Heat shock 70 kDa protein 1 (HSPA1A) using HepaRG (AID 2283502)
Method in brief: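 HSPA1A induction in human HepaRG liver cells is measured after 48 h of chemical treatment (100 uM maximum, 0.5% DMSO vehicle). Expression comes from qRT-PCR normalized to endogenous controls.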

[9] = read-out: 3-Hydroxy-3-Methylglutaryl-CoA Synthase 2 (HMGCS2), HMGCS2 (gene 3158); test: LTEA_HepaRG_HMGCS2: Life Technologies and Expression Analysis (LTEA) Assay for 3-Hydroxy-3-Methylglutaryl-CoA Synthase 2 (HMGCS2) using HepaRG (AID 2283504)
Method in brief: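 Readout is HMGCS2 transcript by qRT-PCR, housekeeping-normalised (ACTB/GAPDH/POLR2A) and fitted bidirectionally against 0.5% DMSO. Differentiated HepaRG cells received chemicals 48 h, duplicate wells, eight half-log concentrations topping at 100 uM.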

[10] = read-out: Insulin Like Growth Factor 1 (IGF1), IGF1 (gene 3479); test: LTEA_HepaRG_IGF1: Life Technologies and Expression Analysis (LTEA) Assay for Insulin Like Growth Factor 1 (IGF1) using HepaRG (AID 2283506)
Method in brief: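 Using human HepaRG liver cells, IGF1 transcript induction or suppression is measured 48 h after dosing across eight concentrations capped at 100 uM. Values derive from bidirectional concentration-response fitting with DMSO as baseline.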

[11] = read-out: Intercellular Adhesion Molecule 1 (ICAM1), ICAM1 (gene 3383); test: LTEA_HepaRG_ICAM1: Life Technologies and Expression Analysis (LTEA) Assay for Intercellular Adhesion Molecule 1 (ICAM1) using HepaRG (AID 2283507)
Method in brief: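 ICAM1 transcript levels measured by qRT-PCR, normalized to three housekeeping genes (ACTB, GAPDH, POLR2A), after 48 h chemical exposure of HepaRG cells. Duplicate eight-point half-log series from 100 uM in 0.5% DMSO; gain or loss fitted against vehicle.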

[12] = read-out: Insulin-like growth factor-binding protein 1 (IGFBP1), IGFBP1 (gene 3484); test: LTEA_HepaRG_IGFBP1: Life Technologies and Expression Analysis (LTEA) Assay for Insulin-like growth factor-binding protein 1 (IGFBP1) using HepaRG (AID 2283508)
Method in brief: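 Read-out is qRT-PCR transcript level normalized to three housekeeping genes, fitted in both directions against 0.5% DMSO. Differentiated HepaRG cells received eight half-log concentrations (top 100 uM) in duplicate for 48 h in serum-free induction medium.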

[13] = read-out: Interleukin 6 (IL6), IL6 (gene 3569); test: LTEA_HepaRG_IL6: Life Technologies and Expression Analysis (LTEA) Assay for Interleukin 6 (IL6) using HepaRG (AID 2283509)
Method in brief: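 Differentiated human HepaRG cells, plated 48 h then switched to serum-free induction medium, were exposed in duplicate for 48 h to eight half-log concentrations up to 100 uM in 0.5% DMSO. IL6 mRNA measured by qRT-PCR, normalized to ACTB/GAPDH/POLR2A.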

[14] = read-out: Potassium channel subfamily K member 1 (KCNK1), KCNK1 (gene 3775); test: LTEA_HepaRG_KCNK1: Life Technologies and Expression Analysis (LTEA) Assay for Potassium channel subfamily K member 1 (KCNK1) using HepaRG (AID 2283511)
Method in brief: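 Differentiated human HepaRG cells in serum-free induction medium were exposed in duplicate for 48 h to 8 half-log concentrations up to 100 uM in 0.5% DMSO. KCNK1 mRNA was measured by TaqMan qRT-PCR, normalized to ACTB, GAPDH and POLR2A, and fitted bidirectionally versus DMSO.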

[15] = read-out: Keratin 19 (KRT19), KRT19 (gene 3880); test: LTEA_HepaRG_KRT19: Life Technologies and Expression Analysis (LTEA) Assay for Keratin 19 (KRT19) using HepaRG (AID 2283512)
Method in brief: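 KRT19 transcript measured by TaqMan qRT-PCR, referenced to three housekeeping genes, after HepaRG cells received test chemicals for 48 h. Eight half-log concentrations, top 100 uM, 0.5% DMSO vehicle; increases and decreases both fitted.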

[16] = read-out: JUN Transcription Factor, JUN (gene 3725); test: LTEA_HepaRG_JUN: Life Technologies and Expression Analysis (LTEA) Assay for JUN Transcription Factor using HepaRG (AID 2283513)
Method in brief: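 Human HepaRG liver cells receive test chemicals in 0.5% DMSO for 48 h across an eight-point range topping at 100 uM. Expression changes in JUN are scored in both directions against the DMSO vehicle.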

[17] = read-out: Hypoxia-inducible factor 1-alpha (Homo sapiens) (UniProt Q16665); test: LTEA_HepaRG_HIF1A: Life Technologies and Expression Analysis (LTEA) Assay for Hypoxia-inducible factor 1 (HIF1A) Trancription factor using HepaRG (AID 2283503)
Method in brief: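 HepaRG, 48 h exposure, 8-pt half-log series from 100 uM, 0.5% DMSO vehicle, duplicates. Readout: HIF1A transcript by qRT-PCR (Fluidigm array), housekeeping-normalised. Bidirectional curve fit vs DMSO baseline.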

HGF (gene 3082) = test: LTEA_HepaRG_HGF: Life Technologies and Expression Analysis (LTEA) Assay for Hepatocyte Growth Facto (HGF) using HepaRG (AID 2283505)
Method in brief: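 HGF transcript was quantified by TaqMan qRT-PCR against three housekeeping genes after 48 h treatment of HepaRG cells. Exposure ran in duplicate over eight half-log steps topping at 100 uM in 0.5% DMSO vehicle.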

[18] = read-out: Interleukin 6 Receptor (IL6R), IL6R (gene 3570); test: LTEA_HepaRG_IL6R: Life Technologies and Expression Analysis (LTEA) Assay for Interleukin 6 Receptor (IL6R) using HepaRG (AID 2283510)
Method in brief: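 Concentration-response in human liver HepaRG cells: eight concentrations from 100 uM downward by half-logs, 48 h exposure, 0.5% DMSO vehicle. IL6R mRNA change measured by qRT-PCR and fitted in both directions relative to vehicle.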

Measured: AC50

Chain of Hypoxia-inducible factor 1-alpha (Homo sapiens) (Q16665 whole entry, looked up): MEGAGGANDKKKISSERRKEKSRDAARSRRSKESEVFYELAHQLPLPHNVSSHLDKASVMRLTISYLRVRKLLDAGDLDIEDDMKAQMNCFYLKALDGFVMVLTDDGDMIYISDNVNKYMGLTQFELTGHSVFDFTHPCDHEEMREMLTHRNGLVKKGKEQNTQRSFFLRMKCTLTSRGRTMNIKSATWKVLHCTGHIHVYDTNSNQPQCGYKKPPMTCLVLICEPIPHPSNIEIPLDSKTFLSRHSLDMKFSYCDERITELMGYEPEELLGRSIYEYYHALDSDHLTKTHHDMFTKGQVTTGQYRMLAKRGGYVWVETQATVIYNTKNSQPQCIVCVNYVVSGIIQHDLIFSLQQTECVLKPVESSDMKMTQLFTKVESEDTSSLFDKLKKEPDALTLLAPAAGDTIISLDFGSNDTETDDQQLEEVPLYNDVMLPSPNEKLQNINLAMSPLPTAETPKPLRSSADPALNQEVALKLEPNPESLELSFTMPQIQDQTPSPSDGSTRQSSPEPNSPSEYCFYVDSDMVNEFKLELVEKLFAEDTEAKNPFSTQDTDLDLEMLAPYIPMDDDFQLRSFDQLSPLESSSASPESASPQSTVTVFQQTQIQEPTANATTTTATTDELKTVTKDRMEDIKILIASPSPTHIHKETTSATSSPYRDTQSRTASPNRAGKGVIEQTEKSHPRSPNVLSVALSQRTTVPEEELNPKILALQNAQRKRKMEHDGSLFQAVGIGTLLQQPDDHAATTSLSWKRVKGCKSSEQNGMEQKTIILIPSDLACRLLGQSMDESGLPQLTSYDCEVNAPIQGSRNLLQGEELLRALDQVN

Cn1cc[nH]c1=S
not listed: [17] | HGF (gene 3082) | [18]
inactive: all other assays above

O=C(O)c1cccc(C[C@@H]2COc3ccc(OCc4nc5cc(F)ccc5s4)cc3[C@@H]2O)c1
active: [1] 79.3 µM | [2] 90.8 µM | [5] 79.5 µM | [8] 89.2 µM | [17] 81.3 µM | [9] 66.8 µM | HGF (gene 3082) 50 µM
not listed: [18]
inactive: all other assays above

OCC(CO)(CO)CO
not listed: [18]
inactive: all other assays above

CCCCN1C(=O)[C@@H]([C@H](O)C2CCCCC2)NC(=O)C12CCN(Cc1ccc(Oc3ccc(C(=O)O)cc3)cc1)CC2
active: [1] 2.84 µM | [2] 3.35 µM | [3] 2.39 µM | [4] 2.25 µM | [5] 4.63 µM | [7] 4.76 µM | [8] 1.8 µM | [9] 5.05 µM | HGF (gene 3082) 9.25 µM | [10] 9.61 µM | [11] 2.32 µM | [12] 2.45 µM | [13] 2.99 µM | [14] 391 nM
inactive: [6] | [17] | [15] | [16]

C=CCc1cc(S(=O)(=O)c2ccc(O)c(CC=C)c2)ccc1O
inactive: [5] | [6] | [7] | [11] | [14] | [16]
active: [1] 86.8 µM | [2] 82.6 µM | [3] 93.1 µM | [4] 50 µM | [8] 79 µM | [17] 91.4 µM | [9] 86.3 µM | HGF (gene 3082) 79.5 µM | [10] 83.5 µM | [12] 79.6 µM | [13] 93.2 µM | [15] 50 µM

Cc1ncc([C@@H](CCCCCCc2ccc3c(n2)NCCC3)CC(=O)O)cn1
not listed: [18]
inactive: all other assays above

CC(C)CC(C)O (centres undefined)
not listed: [18]
inactive: all other assays above

C[C@@H](Oc1ccc(CNC(=O)c2cccnc2Oc2ccc3c(c2)OCO3)c(F)c1)C(=O)O
active: [1] 50 µM | [2] 28.6 µM | [9] 25.8 µM
not listed: [5] | [18]
inactive: all other assays above

OC(Cn1cncn1)(Cn1cncn1)c1ccc(F)cc1F
inactive: all assays above

CCCc1ccccc1
not listed: [18]
inactive: all other assays above

COCc1nnc(-c2ccc[n+]([O-])c2)n1-c1c(Cl)c(Cl)cc2[nH]c(=O)c(=O)[nH]c12
not listed: [18]
inactive: all other assays above

Nc1ccn([C@@H]2O[C@H](CO)[C@@H](O)[C@@H]2O)c(=O)n1
not listed: [18]
inactive: all other assays above

Cc1ccc(S(=O)(=O)NC(=O)NN2CCCCCC2)cc1
not listed: [2] | [17]
inactive: all other assays above

O=C1CN(N=Cc2ccc([N+](=O)[O-])o2)C(=O)N1
active: [1] 41.9 µM | [2] 44.3 µM | [3] 81.8 µM | [5] 71.6 µM | [6] 72.5 µM | [9] 72 µM | [10] 50 µM | [12] 33.4 µM | [15] 88.7 µM
inactive: [4] | [7] | [8] | [17] | [11] | [13] | [18] | [14] | [16]
